Measured values as given in PubChem BioAssay AID602313 (National Center for Advancing Translational Sciences (NCATS), 2012).
Hit rate of the full screen: of about 390,000 compounds, about 760 (0.19%) were called active. Roughly 3% stayed inconclusive and do not appear here. The sample as a whole holds a higher share of actives than the screen did. A number with no mark means an inactive call. Calls follow the shape of the dose curve; as a rule, active = well fitted inhibition curve with a large enough effect; inconclusive = small, poorly fitted or top-dose-only effect; inactive = flat fitted curve, though single readings scatter.
Potency is read from the fitted curve at half-maximal effect.

Experiment: qHTS for Inhibitors of Vif-A3F Interactions: qHTS; also: nearly all actives have a fitted effect of over 65% in size; as to activity, negative = active: % of control where 0% means no effect
Conditions: HeLa A3F-eYFP + Vif (tagged APOBEC3F with the HIV-1 protein that degrades it), YFP fluorescence increase; series mostly up to 46.1 µM; activity, negative = active: at the top concentration
Text: The recent discovery and characterization of host restriction factors, which provide a potent defense to invading retroviruses, has provided new targets for antiviral drug development. APOBEC3G (A3G) and APOBEC3F (A3F) are potent cytidine deaminases that block HIV-1 replication; HIV-1 expresses the Vif protein, which counteracts A3G and A3F by binding to them and inducing their proteasomal degradation. The Vif-A3G and Vif-A3F interactions provide two potential targets for development of small molecules which can interfere with the ability of Vif to degrade A3G or A3F. […] To identify inhibitors that can interfere with Vif mediated degradation of A3G and A3F, we have developed Hela cell lines that stably express A3G or A3F tagged with eYFP at the C-terminal end (A3G-eYFP or A3F-eYFP, respectively) and Vif. In the absence of an inhibitor, Vif induces degradation of A3G-eYFP and A3F-eYFP, and the cells are not fluorescent. In the presence of an inhibitor, it is expected that Vif will be unable to degrade A3G-eYFP and/or A3F-eYFP, resulting in an increase in yellow fluorescence. In this assays Vif A3F was screened against the Molecular Library Small Molecule Repository (MLSMR). NIH Chemical Genomics Center [NCGC] NIH Molecular Libraries Probe Centers Network [MLPCN] MLPCN Grant: MH093245 Assay Submitter (PI): Vinay Pathak, National Cancer Institute
5 uL of 700 cells/well of A3F-YFP cells are dispensed into black, clear bottom plates. The plates are incubated overnight at 37 deg C. 23 nL of compounds are added by pintool. The plates are incubated overnight at 37 deg C and then read on the TTP Acumen (Ex 488/ Em 500-530).
For `Cc1cccc(NC(=O)Cn2nc(-c3ccc(Cl)cc3)c3ccccc3c2=O)c1`, the “activity, negative = active” value was -26.3%. In the case of `COc1ccc(NC(=O)Cn2cc(C(=O)c3ccncc3)c(=O)c3cc(C)ccc32)cc1Cl`, the “activity, negative = active” value is reported as 0.229%. In the case of `CCN1CCN(CCCNC(=O)c2cnn(-c3ccc(C)cc3C)c2C2CCN(C(=O)OC(C)(C)C)CC2)CC1`, the “activity, negative = active” value is reported as 1.14%. In the case of `O=C(CCCn1c(=O)c2cccn2c2cccnc21)NCc1ccc(F)cc1`, the “activity, negative = active” value is reported as 0.614%. In the case of `CCc1nn(CC(=O)N2CCN(c3ccc(Cl)cc3)CC2)c(=O)c2cc3occc3n12`, the “activity, negative = active” value is reported as 0.0492%. In the case of `Cc1cc(C)nc(-n2nc(C)cc2NC(=O)c2ccc(F)cc2F)n1`, the Potency is reported as 12.6 µM (active). For `O=C(Cc1nc2ccccc2[nH]c1=O)c1ccc(Cl)cc1`, the Potency was 12.6 µM (active). For `COc1ccc(-c2nn3c(-c4ccc(OC)cc4)nnc3c3ccccc23)cc1`, the “activity, negative = active” value was 3.72%. With `Cc1cccc2cc3c(N)c(C(=O)N4CCCc5ccccc54)sc3nc12` the Potency was 11.2 µM (active). For `COc1ccccc1Nc1nc(N)nc(N)c1S(=O)(=O)c1ccccc1`, the “activity, negative = active” value was 6.16%. For `CCOc1ccc2oc(=O)cc(CN3CCN(C(=O)c4ccc(F)cc4)CC3)c2c1`, the “activity, negative = active” value was 8.67%. With `COc1ccc(C(=O)Nc2ccc(-n3nncc3-c3ccccc3)cc2)cc1OC` the “activity, negative = active” value was -3.35%. In the case of `Fc1ccc(CNc2nc3ccccc3n3nnnc23)cc1`, the Potency is reported as 7.94 µM (active). With `COc1cc(NC(=O)c2cc3ccc4cccnc4c3[nH]2)cc(OC)c1OC` the “activity, negative = active” value was -2.39%. For `CCOC(=O)c1cc(-c2ccccc2)n(CCC(=O)Nc2ccccc2CC)c1C`, the “activity, negative = active” value was 1.54%. For `CCN(Cc1ccccc1)C(=O)c1cn(-c2cccc(OC)c2)c(=O)c2ccccc12`, the “activity, negative = active” value was 5.04%. For `COc1ccc(NC(=O)c2sc3nc(-c4cc5cccc(OC)c5oc4=O)[nH]c(=O)c3c2C)cc1`, the “activity, negative = active” value was 6.98%. For `CCOC(=O)c1c(C)oc2nc(C)nc(N3CCN(c4ccc(OC)cc4)CC3)c12`, the “activity, negative = active” value was 0.623%. For `COc1ccc(Nc2ncc(C(=O)Nc3cc(C)ccc3OC)c3ccccc23)cc1`, the “activity, negative = active” value was -10.3%. With `CCOC(=O)C(Cc1ccccc1)NC(=O)CCc1c(C)nc2c(c(C)nn2-c2ccc(C)c(C)c2)c1C` (stereo not given) the “activity, negative = active” value was -9.62%. In the case of `CC(=O)N1CCCc2cc(S(=O)(=O)N3CCC(C(=O)NCc4ccc(F)cc4)CC3)ccc21`, the “activity, negative = active” value is reported as -3.28%. With `COc1ccc(-c2nc3sc(CCNC(=O)C(C)(C)C)c(C)n3n2)cc1` the “activity, negative = active” value was 5.15%. In the case of `O=C(OC12CC3CC(CC(C3)C1)C2)c1ccc(NCc2cc(O)ccc2O)cc1`, the Potency is reported as 22.4 µM (active). For `CCc1nc(Nc2ccc3nccnc3c2)c2oc3ccccc3c2n1`, the Potency was 22.4 µM (active). In the case of `Cc1ccc(C)c(Oc2c(C(F)(F)F)oc3c(CN4CCN(C)CC4)c(O)ccc3c2=O)c1`, the “activity, negative = active” value is reported as -3.95%. In the case of `CC(C)c1ccc(NC(=O)Cn2nnc(C(=O)NCCc3ccccc3)c2N)cc1`, the “activity, negative = active” value is reported as -1.66%. With `COc1ccc(NC(=O)c2cnc(Nc3ccc(C)c(Cl)c3)c3ccccc23)cc1OC` the “activity, negative = active” value was 1.11%. For `O=C(Cc1ccc(Cl)cc1)Nc1ccc2nn(-c3ccc(Cl)cc3)nc2c1`, the “activity, negative = active” value was 2.37%. With `O=S(=O)(c1ccc(C2CCCCC2)cc1)N1CCN(c2ccc(Cl)c(Cl)c2)CC1` the “activity, negative = active” value was -4.98%. With `S=C(NN=Cc1ccccn1)Nc1ccccn1` the Potency was 11.2 µM (active). With `COc1ccc(NC(=O)CSc2nccn2Cc2ccc3c(c2)OCO3)cc1` the “activity, negative = active” value was 0.0796%. In the case of `Cc1nc2c(-c3ccccc3)c(C)nn2c(C)c1CCC(=O)NCCc1ccccc1`, the “activity, negative = active” value is reported as -7.66%. In the case of `Cc1ccc(CSc2nc3cccnc3n2Cc2ccc(C(=O)NC3CC3)cc2)cc1`, the “activity, negative = active” value is reported as -1.49%. In the case of `CCOc1ccc(N2CC(c3nc4ccccc4n3CCOc3ccc(OC)cc3)CC2=O)cc1` (stereo not given), the “activity, negative = active” value is reported as 2.96%. With `COC(=O)c1cnc(Nc2cc(C)ccc2OC)c2ccccc12` the Potency was 31.6 µM (active). In the case of `CCOc1ccc(/C=C(\C#N)c2nc3ccccc3c(=O)[nH]2)cc1OC`, the “activity, negative = active” value is reported as -2.28%. In the case of `CC(C)c1ccc(NC(=O)c2cc(S(=O)(=O)N3CCc4ccccc4C3)ccc2F)cc1`, the “activity, negative = active” value is reported as 0.749%. In the case of `CCN(CCCNC(=O)c1cc2cc3cc(OC)ccc3nc2s1)c1ccccc1`, the “activity, negative = active” value is reported as 0.248%. In the case of `COc1ccccc1NC(=O)c1oc2ccccc2c1NC(=O)C(C)C`, the “activity, negative = active” value is reported as -14.6%. With `Cc1cc(NC(=O)CN2C(=O)NC(CCc3ccccc3)C2=O)no1` (stereo not given) the “activity, negative = active” value was -0.801%. In the case of `COC(=O)c1ccccc1NC(=O)Cn1c(=O)cc(C)c2c(C)nn(-c3cccc(Cl)c3C)c21`, the “activity, negative = active” value is reported as -10.3%. With `CCOC(=O)CCCNC(=O)CN1C(=O)NC(CCc2ccccc2)C1=O` (stereo not given) the “activity, negative = active” value was -1.81%. With `O=C(/C=C/c1ccccc1)Nc1cc(-c2nc3cc(Cl)ccc3o2)ccc1Cl` the “activity, negative = active” value was -2.35%. With `Cc1ccc(NC(=O)c2oc3ccc(S(=O)(=O)N4CCCCC4)cc3c2C)cc1Cl` the “activity, negative = active” value was 0.769%. With `CCOc1ccc(S(=O)(=O)Nc2ccc3oc4c(c3c2)CC(C)CC4)cc1` (stereo not given) the “activity, negative = active” value was -1.64%. For `C[C@@H](Nc1nc(-c2ccccc2)nc2c1oc1ccccc12)C(=O)O`, the “activity, negative = active” value was -10.7%. With `CCOc1ccccc1NC(=O)Cn1nnc(C(=O)Nc2ccc(C)c(C)c2)c1N` the “activity, negative = active” value was -8.19%. With `COc1ccc(-c2cn3c(n2)sc2cc(C(=O)Nc4ccc(F)cc4)ccc23)cc1` the “activity, negative = active” value was 0.115%. In the case of `O=C(NCC(c1ccc2c(c1)OCO2)N1CCN(c2ccccc2)CC1)C(=O)Nc1ccccc1F` (stereo not given), the “activity, negative = active” value is reported as 2.29%. In the case of `CCn1c(/C=C/c2ccc([N+](=O)[O-])o2)nc2ccccc2c1=O`, the Potency is reported as 22.4 µM (active).
